Source: PubChem BioAssay
Compounds with a hit are over-represented: about 11% of the library has one in this group of screens.
Ins promoter up = insulin promoter activators in MIN6 cells, imaging, high-content screening, mouse beta cells; MIN6 insulin promoter-GFP reporter; active compounds read high; z-score at 5 µM; AID 1625, 2009; hit rate 0.3% among 190,000;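 active = z-score above 3 at 5 µM with at least 500 cells counted in the well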
WT yeast gro inh = growth inhibition of WT strain, primary screen, mitochondrial fusion inhibitor project, WT and mutant strains, chemical genetic | mitochondrial fusion phenotypic screen | inhibition, % at 10 µM | hit rate 2.1% among 190,000 | AID 1362, 2008; in the data active = inhibition above about 58%; tested in S. cerevisiae
L major viab = Leishmania major promastigote growth inhibition, primary screen; AID 1063, 2008; hit rate 9% among 200,000; Leishmania major promastigotes, resazurin fluorescence viability; inhibition, % at 10 µM; in the data active = inhibition above about 50%;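 note: promastigotes grown with compound for 44 hours at 28 °C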
Autophagy HCS = autophagy modulators in MEF cells, primary screen, imaging, high-content, MEF GFP-LC3; MEF GFP-LC3 puncta imaging; test concentration mostly 10 µM; calls only at 10 µM (by protocol); hit rate 0.98% among 190,000; AID 463193, 2010;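 active = percentage of spot-positive cells more than 3 SD above its plate mean, without a fluorescence outlier flag or 80% toxicity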;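 note: spot-positive cell cutoff set from DMSO-treated cells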
INS promoter inh = inhibitors of insulin promoter-driven GFP, primary screen, imaging, TRM-6 cells (human fetal islet line), eGFP reporter, cell count; hit rate 0.9% among 130,000; inhibition, % at 2 µM; reporter expression induced with tamoxifen;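 active = inhibition above the mean plus 3 SD, with well images judged a real hit on visual review, cut at about 60% in these data, passing the limit was not always enough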
The depositor's hits bear a star; i = inactive; · = no result given; + = active, no number.

SMILES	Ins promoter up	WT yeast gro inh	L major viab	Autophagy HCS	INS promoter inh
Cc1nc2ccccn2c1C(=O)N/N=C/c1ccc([N+](=O)[O-])cc1	-0.96	·	·	·	·
CCCOc1ccc(OCCN2CCCC(C)C2)cc1 (configuration not stated)	0.25	10.7	95.7*	i	-42.9
CC(C)Oc1ccc(OCCCN2CCCCCC2)cc1	-0.6	13.4	100.0*	i	-25.9
COc1ccc(NC(=O)CCN2C(=O)C3C4CCC(C4)C3C2=O)cc1 (configuration not stated)	0.35	3.1	56.8*	i	-7.7
CCOC(=O)C1CCN(Cc2ccc(F)c(Br)c2)CC1	1.18	3.0	76.7*	i	6.2
CC1CCCN(C(=O)CSc2nc3ncccc3[nH]2)C1 (configuration not stated)	1.02	10.2	-2.2	+	·
CCCCCC(=O)NC(=S)Nc1ccc(N2CCOCC2)cc1	-0.2	16.6	45.8	i	10.5
Cc1ccc(NC(=O)C2CC(=O)n3c(nc4ccccc43)N2)cc1Cl (configuration not stated)	-0.43	-7.0	34.5	i	73.3*
O=C(COC(=O)c1cc(-c2ccccc2)nc2ccccc12)Nc1ccc2c(c1)OCO2	-0.03	-11.1	0.6	i	·
CCn1c(=O)c(=O)[nH]c2cc(C(=O)NC3CCCC3)ccc21	-0.32	-4.0	-3.4	i	-27.8
COc1cccc(OCC(O)CN2CC(C)CC(C)C2)c1 (configuration not stated)	0.87	-4.9	87.5*	·	·
CC(C)CCN1CCN(Cc2ccc(Oc3ncccn3)cc2)CC1CCO (configuration not stated)	-0.53	-6.3	-4.1	+	·
COc1ccccc1/C=N/NC(=O)c1cccc(NC(=O)c2ccccc2Cl)c1	0.5	-0.6	32.1	i	-16.7
CC(C(O)C12CC3CC(CC(C3)C1)C2)N1CCCCC1 (configuration not stated)	-0.37	-1.4	-2.8	i	38.9
CCOc1cc(CN2CCCC(C(=O)c3cccc(C(F)(F)F)c3)C2)ccc1O (configuration not stated)	0.14	-8.6	54.2*	i	·
CC(C)CC(c1nnnn1Cc1ccccc1)N1CCN(C(=O)c2ccco2)CC1 (configuration not stated)	-0.95	30.9	64.9*	i	-35.7
O=C1NC(CCc2ccccc2)C(=O)N1Cc1ccc(Br)cc1 (configuration not stated)	0.51	0.2	-5.8	+	·
OC(COc1ccccc1)CN1CCN(Cc2ccc3c(c2)OCO3)CC1 (configuration not stated)	0.03	-6.9	85.1*	i	·
CC1N(C)c2cc(NC(=O)c3ccco3)c(P(=O)(Nc3ccc([N+](=O)[O-])cc3)N3CCOCC3)cc2C1(C)C (configuration not stated)	-1.02	11.2	55.5*	i	·
O=C(CCNC(=O)Cn1ccc2ccccc2c1=O)NCCc1ccccc1Cl	0.58	2.2	-1.6	i	-32.3
CCc1ccc(N2CC(C(=O)Nc3cc(C)on3)CC2=O)cc1 (configuration not stated)	-0.45	-13.2	-3.6	i	·
CCN(CC)c1ccc(C=C(c2nnnn2-c2ccc(C)cc2)c2nnnn2-c2ccc(C)cc2)cc1	1.56	-4.7	41.6	+	-64.5
Cc1cc(C)nc(N/N=C/C(Cl)=C/c2ccccc2)n1	-0.87	26.6	32.1	i	-10.7
Cc1ccc(NC2CCCCC2NS(=O)(=O)c2ccc(Cl)cc2)cc1 (configuration not stated)	0.61	-7.2	6.0	i	·
COc1ccc(C2NC(c3ccc(OC)cc3OC)C(C)C(=O)C2C)c(OC)c1 (configuration not stated)	-0.62	2.1	-5.6	i	·
SMILES	Ins promoter up	WT yeast gro inh	L major viab	Autophagy HCS	INS promoter inh
C/C(=N\NC(=O)COc1ccccc1-c1ccccc1)c1cccnc1	-0.19	18.1	25.1	i	·
CCOc1cc(C(=O)NC(C)c2ccncc2)cc(OCC)c1OCC (configuration not stated)	·	-17.9	-7.0	i	43.8
Clc1ccc(/C=C/c2nc(Cl)c(-c3ccc(Cl)cc3)c(Cl)n2)cc1	-0.67	·	·	·	·
COc1ccc(/C=C(\C#N)C(=O)OCC(=O)NCc2ccccc2Cl)cc1	-0.39	4.4	-7.0	i	·
O=C(CSc1ccc(-c2ccco2)nn1)NCc1ccc(F)cc1	0.23	8.2	27.8	i	-54.8
O=C(O)CCCNS(=O)(=O)c1ccc(Br)s1	0.6	-2.9	-5.3	i	·
O=C(NCC(=O)N(CC1CCCO1)C(C(=O)NC1CCCCC1)c1cccnc1)c1cccs1 (configuration not stated)	0.48	4.0	-6.9	i	-91.7
CCN(CC)CCNC(=O)c1cc2cc(Br)ccc2s1	-0.16	4.3	95.7*	i	-16.7
C=C1CCN([C@H](C(=O)NCc2ccco2)C(C)C)S(=O)(=O)c2ccccc21	0.45	·	·	·	·
CC(C)C(NC(=O)c1ccccc1F)C(=O)NCCc1ccccn1 (configuration not stated)	2.01	7.8	-3.3	i	-100.0
CCOC(=O)C1=C(C)N=c2s/c(=C\c3ccc(OC(C)=O)cc3)c(=O)n2C1/C=C/c1ccccc1 (configuration not stated)	0.07	-5.9	100.2*	i	-238.9
CCOC(=O)C1=C(C)N=c2s/c(=C\c3ccc(OC(C)=O)c(OCC)c3)c(=O)n2C1/C=C/c1ccccc1 (configuration not stated)	-0.1	-12.3	49.2	+	·
O=C(CN1C(=O)C2C3C=CC(C4CC34)C2C1=O)Nc1cnc2ccccc2c1 (configuration not stated)	-0.5	-7.7	-1.7	i	·
COc1cccc(NC(=S)N(Cc2ccccn2)Cc2ccccc2Cl)c1	-0.94	68.5*	61.5*	i	·
CN1CCN(C(=S)c2ccc(N(C)C)cc2)CC1	0.06	0.6	94.4*	i	44.2
COc1ccc(NC(=O)c2cc(-c3ccccc3)nc3c2c(C)nn3-c2ccccc2)c(OC)c1	0.18	-23.7	84.3*	i	34.2
O=C(Cc1ccc(Br)cc1)OCC(=O)N1CCc2ccccc2C1	0.64	7.3	-9.2	i	·
CCOC(=O)C(C(=O)OCC)C1CCS(=O)(=O)C1 (configuration not stated)	0.38	10.8	0.0	+	60.0
O=C(Nc1ccn(Cc2ccc(Cl)cc2)n1)c1ccc2c(c1)OCO2	0.22	-13.2	-5.8	i	76.9*
C=C(C)CSc1nc2ncccc2[nH]1	-0.44	13.2	-0.2	i	71.4*
COc1ccc(CNC(=O)CSc2ncnc3nc[nH]c23)cc1	0.19	3.4	-3.8	i	18.2
